From PubChem BioAssay (NCATS)
Records with an inconclusive call do not appear. Activity calls are given as the source filed them. Unless noted, calls come from the whole dose curve; as a rule, active = well fitted curve in the direction sought with a large enough effect; inconclusive = small, poorly fitted or top-dose-only effect, or another doubt; inactive = no such curve, though single readings can be large; an effect the other way counts as inactive or inconclusive.

How the values were obtained:
[1] = HTS Assay for Allosteric Antagonists of the Human D2 Dopamine Receptor: Hit Validation in HTRF (AID 624455);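 note: stable D1 dopamine receptor cell line scored for blocking the D1 response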
Summary of the method: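 Hits were examined in an HTRF assay using cells stably expressing the D1 dopamine receptor, scoring inhibition of the D1-mediated response. The preceding primary screen tracked calcium flux after an EC80 dopamine addition in force-coupled, inducible Hek293 Trex D2 cells.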

[2] = target: Arylsulfatase A (Homo sapiens) (UniProt P15289); experiment: qHTS screen for enhancers of Arylsulfatase A (ASA1): LOPAC Validation Assay (AID 720538)
Arylsulfatase A (Homo sapiens), sequence (P15289 whole entry, looked up): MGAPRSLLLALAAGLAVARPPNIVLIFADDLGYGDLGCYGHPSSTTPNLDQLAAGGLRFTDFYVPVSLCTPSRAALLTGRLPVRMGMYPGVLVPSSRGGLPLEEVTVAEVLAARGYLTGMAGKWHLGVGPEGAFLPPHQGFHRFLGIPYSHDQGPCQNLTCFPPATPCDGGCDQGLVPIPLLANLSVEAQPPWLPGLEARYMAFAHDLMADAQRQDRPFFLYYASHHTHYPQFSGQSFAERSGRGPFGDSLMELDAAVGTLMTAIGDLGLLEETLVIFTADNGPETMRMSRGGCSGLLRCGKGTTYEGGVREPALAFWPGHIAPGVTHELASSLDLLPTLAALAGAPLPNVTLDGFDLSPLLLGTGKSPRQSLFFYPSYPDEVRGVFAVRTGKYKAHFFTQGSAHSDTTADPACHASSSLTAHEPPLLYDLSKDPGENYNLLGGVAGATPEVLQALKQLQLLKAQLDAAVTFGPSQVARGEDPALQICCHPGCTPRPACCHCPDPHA
Summary of the method: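 Cell-based enhancement test: residual ASA activity in SV40-transformed I179S patient fibroblasts is measured by pNCS turnover (0.5mM final, 14h, room temperature) following 48h compound incubation; higher fluorescence indicates activation.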

[3] = qHTS for compounds that reverse cellular toxicity of Amyloid beta (A-beta) peptide in yeast: LOPAC Validation Assay (AID 720559)
Summary of the method: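 Here, A-beta-toxic yeast grow with test compounds at 30 C for 48 hr before optical density at 600 nm is recorded; data are normalized against DMSO and the FeCl3-clioquinol control.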

[4] = qHTS for Activators of Parkin Expression: LOPAC Validation Assay (NLuc Reporter) (AID 720572)
Summary of the method: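 Neuronal line stably carrying a FLuc/NLuc coincidence reporter under the Parkin promoter, seeded 24 h, then dosed in 7-point series for 24 h at 37 C. NLuc luminescence read after FLuc; normalized to DMSO and positive control (100%).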

[5] = qHTS for Activators of Parkin Expression: LOPAC Validation Assay (FLuc Reporter) (AID 720573)
Summary of the method: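 Readout is FLuc luminescence from neuronal reporter cells (Parkin promoter, FLuc plus NLuc) after 24 h compound exposure in dose response. Values normalized to neutral DMSO and positive-control compounds.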

[6] = target: T1, Hexokinase-4 (Homo sapiens) + Glucokinase regulatory protein (Homo sapiens) (UniProt P35557+Q14397); experiment: qHTS assay for inhibitors of recombinant human GCK-GKRP interaction: Diaphorase-coupled assay (AID 743205)
T1 sequence (P35557 whole entry, looked up): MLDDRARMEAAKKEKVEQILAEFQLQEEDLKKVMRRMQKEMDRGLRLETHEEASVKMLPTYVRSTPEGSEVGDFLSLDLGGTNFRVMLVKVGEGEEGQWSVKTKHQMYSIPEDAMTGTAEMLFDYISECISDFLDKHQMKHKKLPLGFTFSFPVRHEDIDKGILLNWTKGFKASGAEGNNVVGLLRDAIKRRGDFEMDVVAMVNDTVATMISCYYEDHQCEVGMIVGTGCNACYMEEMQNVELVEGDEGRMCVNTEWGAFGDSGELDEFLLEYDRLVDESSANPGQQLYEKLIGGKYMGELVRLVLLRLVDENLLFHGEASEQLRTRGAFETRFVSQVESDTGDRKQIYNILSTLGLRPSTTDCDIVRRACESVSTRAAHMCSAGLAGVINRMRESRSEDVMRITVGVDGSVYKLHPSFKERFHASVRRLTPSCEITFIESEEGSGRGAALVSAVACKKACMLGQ
T1 sequence (Q14397 whole entry, looked up): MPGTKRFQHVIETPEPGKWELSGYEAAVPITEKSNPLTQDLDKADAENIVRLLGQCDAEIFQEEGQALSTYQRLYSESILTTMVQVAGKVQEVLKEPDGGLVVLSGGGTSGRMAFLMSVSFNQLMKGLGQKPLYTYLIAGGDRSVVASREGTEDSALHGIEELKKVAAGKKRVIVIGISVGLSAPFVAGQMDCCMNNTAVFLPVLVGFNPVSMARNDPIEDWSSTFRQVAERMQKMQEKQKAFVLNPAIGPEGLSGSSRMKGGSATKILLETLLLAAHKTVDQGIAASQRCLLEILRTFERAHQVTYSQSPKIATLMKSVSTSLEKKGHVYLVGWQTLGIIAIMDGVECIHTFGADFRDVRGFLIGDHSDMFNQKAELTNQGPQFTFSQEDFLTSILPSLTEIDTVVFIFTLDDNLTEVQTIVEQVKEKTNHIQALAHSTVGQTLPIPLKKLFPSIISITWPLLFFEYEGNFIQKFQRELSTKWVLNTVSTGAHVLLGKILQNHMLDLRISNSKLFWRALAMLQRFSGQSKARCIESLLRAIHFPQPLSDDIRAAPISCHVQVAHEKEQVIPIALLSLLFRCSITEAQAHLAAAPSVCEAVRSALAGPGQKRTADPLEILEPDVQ
Summary of the method: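 Signal derives from resorufin generated by diaphorase, linked to GCK turnover of glucose (5 mM) and ATP (0.4 mM). Enzyme complex was added after a 20-minute compound preincubation and monitored for 30 minutes.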

[7] = target: T1, Hexokinase-4 (Homo sapiens) + Glucokinase regulatory protein (Homo sapiens); experiment: qHTS assay for inhibitors of recombinant human GCK-GKRP interaction: ADP-Glo assay (AID 743206)
Summary of the method: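 GST-GCK and FLAG-GKRP (15 nM each in the dispensed mix, with 2 uM S6P) react with 0.4 mM ATP and 5 mM glucose (final) in Hepes pH 7.6 for 60 min at room temperature. ADP is measured by ADP-Glo luminescence.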

[8] = target: T1, Hexokinase-4 (Homo sapiens) + Glucokinase regulatory protein (Homo sapiens); experiment: qHTS assay for inhibitors of recombinant human GCK-GKRP interaction: HTRF assay (AID 743207)
Summary of the method: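 Titration screening format: recombinant GST-GCK and FLAG-GKRP at 5 nM, S6P at 2 uM, labelled anti-tag antibodies, 60 min at RT, dual-wavelength HTRF readout.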

[9] = Natriuretic polypeptide receptor (hNpr1) antagonism - Pilot counterscreen GloSensor control cell line (AID 1347045; calls by dose curve)
Summary of the method: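 HEK293 cells carrying the GloSensor cGMP sensor (GIP/pGS-40F) were loaded with 2% GloSensor reagent for 2 h, exposed to compounds for 30 min, and then stimulated with 50 uM sodium nitroprusside for 20 min at room temperature.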

[10] = target: Atrial natriuretic peptide receptor 1 (Homo sapiens) (UniProt P16066); experiment: Natriuretic polypeptide receptor (hNpr1) antagonism - Pilot screen (AID 1347049; calls by dose curve;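 note: agonist-evoked cGMP luminescence read 20 min after hNppA addition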)
Atrial natriuretic peptide receptor 1 (Homo sapiens), sequence (P16066 whole entry, looked up): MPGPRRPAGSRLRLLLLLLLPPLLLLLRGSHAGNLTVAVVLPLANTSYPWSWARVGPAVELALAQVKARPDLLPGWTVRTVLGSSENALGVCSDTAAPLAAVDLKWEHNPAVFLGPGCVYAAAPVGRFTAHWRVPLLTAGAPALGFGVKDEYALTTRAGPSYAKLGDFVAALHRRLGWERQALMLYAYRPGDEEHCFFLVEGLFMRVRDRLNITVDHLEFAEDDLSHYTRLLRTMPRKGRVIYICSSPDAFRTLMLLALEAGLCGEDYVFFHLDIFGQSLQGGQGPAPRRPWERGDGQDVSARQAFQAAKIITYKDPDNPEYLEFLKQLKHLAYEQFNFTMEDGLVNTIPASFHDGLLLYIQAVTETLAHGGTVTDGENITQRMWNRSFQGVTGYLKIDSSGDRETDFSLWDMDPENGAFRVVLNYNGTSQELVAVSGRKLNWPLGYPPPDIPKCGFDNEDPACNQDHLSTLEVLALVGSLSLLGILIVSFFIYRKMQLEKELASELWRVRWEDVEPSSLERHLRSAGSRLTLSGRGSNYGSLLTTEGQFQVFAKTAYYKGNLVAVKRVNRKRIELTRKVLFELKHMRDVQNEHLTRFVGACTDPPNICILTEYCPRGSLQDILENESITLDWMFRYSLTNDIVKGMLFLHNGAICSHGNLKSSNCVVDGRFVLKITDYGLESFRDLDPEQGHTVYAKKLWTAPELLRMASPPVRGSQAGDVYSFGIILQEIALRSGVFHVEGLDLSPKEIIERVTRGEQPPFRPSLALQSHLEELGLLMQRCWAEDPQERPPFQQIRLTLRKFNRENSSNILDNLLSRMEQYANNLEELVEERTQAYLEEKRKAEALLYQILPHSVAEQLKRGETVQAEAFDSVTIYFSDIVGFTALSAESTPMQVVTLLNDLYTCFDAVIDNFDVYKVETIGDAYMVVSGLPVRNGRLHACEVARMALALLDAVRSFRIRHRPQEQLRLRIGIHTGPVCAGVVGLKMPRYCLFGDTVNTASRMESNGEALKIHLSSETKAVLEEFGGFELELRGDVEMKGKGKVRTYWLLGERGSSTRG
Summary of the method: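 HEK293 cells co-expressing hNpr1 and the GloSensor pGS-40F cGMP luciferase sensor were preloaded with 2% GloSensor reagent for 2 h. Compounds were added for 30 min at room temperature, then cells were stimulated with 0.1 nM hNppA for 20 min before luminescence readout.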

[11] = target: T2, Tyrosine-protein phosphatase non-receptor type substrate 1 (Homo sapiens) + Leukocyte surface antigen CD47 (Homo sapiens) (UniProt P78324+Q08722); experiment: CD47-SIRPalpha protein protein interaction - LANCE assay qHTS validation (AID 1347057; active = well fitted curve in the direction sought with a large enough effect in the signal ratio, with a control signal flat, not every such curve was filed as active; the % refers to the signal ratio)
T2 sequence (P78324 whole entry, looked up): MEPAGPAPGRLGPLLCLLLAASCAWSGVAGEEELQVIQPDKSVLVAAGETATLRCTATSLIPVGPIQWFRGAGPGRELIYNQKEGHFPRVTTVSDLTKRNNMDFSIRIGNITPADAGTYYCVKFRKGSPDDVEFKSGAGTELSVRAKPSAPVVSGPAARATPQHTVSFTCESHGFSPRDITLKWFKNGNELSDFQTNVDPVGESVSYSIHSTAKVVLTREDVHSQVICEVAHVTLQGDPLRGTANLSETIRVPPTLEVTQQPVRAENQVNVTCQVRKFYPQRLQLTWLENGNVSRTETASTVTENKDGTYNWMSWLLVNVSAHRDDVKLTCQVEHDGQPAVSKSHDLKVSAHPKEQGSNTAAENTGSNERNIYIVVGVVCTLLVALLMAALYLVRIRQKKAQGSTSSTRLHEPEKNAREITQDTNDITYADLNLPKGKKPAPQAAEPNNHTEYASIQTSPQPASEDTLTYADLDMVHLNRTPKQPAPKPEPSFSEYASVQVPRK
T2 sequence (Q08722 whole entry, looked up): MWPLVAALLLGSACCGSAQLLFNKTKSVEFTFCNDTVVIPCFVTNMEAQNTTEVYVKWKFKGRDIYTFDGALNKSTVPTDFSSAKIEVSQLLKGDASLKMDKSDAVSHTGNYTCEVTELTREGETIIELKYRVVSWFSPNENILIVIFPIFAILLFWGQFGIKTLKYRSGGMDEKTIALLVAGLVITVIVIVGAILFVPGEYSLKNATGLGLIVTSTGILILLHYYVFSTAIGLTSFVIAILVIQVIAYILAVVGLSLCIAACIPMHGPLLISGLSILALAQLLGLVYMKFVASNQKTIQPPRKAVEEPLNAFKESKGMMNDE
Summary of the method: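 First, His-tagged CD47 and Eu-labelled anti-His antibody met the compound for 30 min; next, site-specifically biotinylated SIRPalpha was added for 30 min; finally streptavidin-APC was added before reading the TR-FRET ratio.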

[12] = target: T2, Tyrosine-protein phosphatase non-receptor type substrate 1 (Homo sapiens) + Leukocyte surface antigen CD47 (Homo sapiens); experiment: CD47-SIRPalpha protein protein interaction - HTRF assay qHTS validation (AID 1347058; active = well fitted curve in the direction sought with a large enough effect in the signal ratio, not every such curve was filed as active; the % refers to the signal ratio)
Summary of the method: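 TR-FRET read (Ch1/Ch2 ratio) of soluble extracellular CD47 and Avi-biotinylated SIRPalpha domains in PBS pH 7.4 with 0.05% IGEPAL; 7-point compound titration. Sequential 30 min room-temperature steps; non-biotinylated SIRPalpha as control inhibitor.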

[13] = target: T2, Tyrosine-protein phosphatase non-receptor type substrate 1 (Homo sapiens) + Leukocyte surface antigen CD47 (Homo sapiens); experiment: CD47-SIRPalpha protein protein interaction - Alpha assay qHTS validation (AID 1347059);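 note: bead proximity luminescence from CD47 binding SIRPalpha after compound preincubation with SIRPalpha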
Summary of the method: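 Soluble extracellular domains: Avi-tag biotinylated SIRPalpha (25 nM) preincubated 30 min RT with compound, then 6His-CD47 (12.5 nM) 30 min; Ni-NTA acceptor and streptavidin donor beads (10 ug/mL) 30 min, AlphaScreen read. PBS pH 7.4, 0.05% IGEPAL.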

[14] = target: N-terminal Xaa-Pro-Lys N-methyltransferase 1 (Homo sapiens) (UniProt Q9BV86); experiment: qHTS Assay for Inhibitors of N-terminal methyltransferase 1 (NTMT1): LOPAC validation of the NTMT1 SAHH-coupled ThioGlo3 Assay (AID 1347143); note: potency is the fitted concentration of half-maximal effect; nearly all actives have a fitted effect of over 70% in size
N-terminal Xaa-Pro-Lys N-methyltransferase 1 (Homo sapiens), sequence (Q9BV86 whole entry, looked up): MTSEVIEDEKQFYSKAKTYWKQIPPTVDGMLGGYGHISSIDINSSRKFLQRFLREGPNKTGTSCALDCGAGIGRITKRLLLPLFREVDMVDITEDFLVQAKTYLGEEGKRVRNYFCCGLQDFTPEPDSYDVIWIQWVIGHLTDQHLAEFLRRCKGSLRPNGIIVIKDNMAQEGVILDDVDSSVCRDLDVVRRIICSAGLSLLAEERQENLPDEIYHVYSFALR
Summary of the method: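 Fluorescence read-out (excitation 340nm, emission 450nm) of SAH-derived thiol, measured via SAHH coupling and ThioGlo3, taken immediately and after a 30 min room-temperature reaction, then normalized to the background read. Enzyme: NTMT1 at 125nM; cofactor SAM 100uM in the added reagent.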

[15] = qHTS to identify inhibitors of the type 1 interferon - major histocompatibility complex class I in skeletal muscle: primary screen against the NCATS LOPAC collection (AID 1347405);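 note: lytic HiBiT luminescence reporting HLA-B protein level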
Summary of the method: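 Immortalized human C25cl48 myoblasts with HiBiT knocked into endogenous HLA-B*08:01 were stimulated with 4.0 ng/ml IFN-beta and given compounds in a 7-point, 1:4.3 titration from 46 uM final; after 24 hrs, lytic HiBiT luminescence was read.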

[16] = qHTS for inhibitors of adenylyl cyclases using a fission yeast platform: a pilot screen against the NCATS LOPAC library (AID 1347410)
Summary of the method: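 Inhibition of GNAS-stimulated AC9 activity in S. pombe was inferred from derepression of a PKA-repressed fbp1-GFP reporter, measured as cytometric fluorescence after 18 h at 30C with compounds at up to 57 µM.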

[17] = Validation qHTS assay for inhibitors of Activation Induced Cytidine Deaminase (AID): UDG Counterscreen signal (AID 1347427)
Summary of the method: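 Counterscreen read of UDG activity (2 U/mL, 4/3x) in the FRET deamination format with AID (1 uM, 4/3x), DJC20/DJC23 substrates (250 nM, 4x), 4 h at room temperature. NaOH stop, fluorescence at 560 ex/665 em.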

[18] = target: Single-stranded DNA cytosine deaminase (Homo sapiens) (UniProt Q9GZX7); experiment: Validation qHTS assay for inhibitors of Activation Induced Cytidine Deaminase (AID): AID signal (AID 1347429)
Single-stranded DNA cytosine deaminase (Homo sapiens), sequence (Q9GZX7 whole entry, looked up): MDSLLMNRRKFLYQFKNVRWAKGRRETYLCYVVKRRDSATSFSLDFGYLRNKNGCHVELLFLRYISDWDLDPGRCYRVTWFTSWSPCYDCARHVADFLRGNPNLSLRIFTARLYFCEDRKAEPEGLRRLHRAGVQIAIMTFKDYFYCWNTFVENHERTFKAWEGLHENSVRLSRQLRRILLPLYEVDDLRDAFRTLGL
Summary of the method: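 AID and UDG were combined and compounds added at final up to 114 uM, then DJC20/DJC23 FRET substrate was added for 4 hr at room temperature. NaOH was then added for 30 min before fluorescence was read at 540/590 nm.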

[19] = target: Calcium and integrin-binding protein 1 (Homo sapiens) (UniProt Q99828); experiment: Validation qHTS for Identification of Calcium Integrin Binding protein 1 (CIB1) Competitor (AID 1508618)
Calcium and integrin-binding protein 1 (Homo sapiens), sequence (Q99828 whole entry, looked up): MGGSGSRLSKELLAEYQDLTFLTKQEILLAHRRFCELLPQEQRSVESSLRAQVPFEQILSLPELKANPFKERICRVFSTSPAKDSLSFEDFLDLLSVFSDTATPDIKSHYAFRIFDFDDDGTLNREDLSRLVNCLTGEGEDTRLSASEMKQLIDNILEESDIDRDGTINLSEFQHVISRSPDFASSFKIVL
Summary of the method: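 Displacement of FITC-alphaIIb peptide (100 nM) from CIB1-GST (1 uM) is monitored by polarization in quantitative HTS format; buffer carries 5 mM CaCl2 and 125 mM NaCl at pH 7.4, incubations are at room temperature.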

[20] = Primary qHTS for small molecule stabilizers of the endoplasmic reticulum resident proteome: Secreted ER Calcium Modulated Protein (SERCaMP) assay (AID 1508630)
Summary of the method: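 GLuc-SERCaMP-expressing SH-SY5Y cells, pretreated 16 h with compound, are challenged with thapsigargin to empty ER calcium stores; after 4 h, coelenterazine is added directly to the medium and luminescence is imaged.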

Papain (Carica papaya) = Papain (Carica papaya) (UniProt P00784); experiment: Primary qHTS assay for inhibitors of the protease papain (AID 1645873);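 note: papain turnover of Z-FR-AMC read as the AMC fluorescence gain over 10 min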
[21] = target: Catechol O-methyltransferase (Homo sapiens) (UniProt P21964); experiment: Confirmatory Screen for Target Class Profiling of Small Molecule Inhibitors of Methyltransferases (AID 1745852; calls by dose curve); conditions: MTase-Glo luminescence, SAH detection, recombinant enzyme; measured here: COMT max response; stronger effect = lower value
[22] = target: Guanidinoacetate N-methyltransferase (Homo sapiens) (UniProt Q14353); experiment: as above; conditions: activity change, negative = inhibition: at 57.3 µM (top of the series) unless noted
[23] = target: Nicotinamide N-methyltransferase (Homo sapiens) (UniProt P40261); experiment: as above; conditions: MTase-Glo luminescence, SAH detection, recombinant enzyme; measured here: NNMT max response; stronger effect = lower value
Nicotinamide N-methyltransferase (Homo sapiens), sequence (P40261 whole entry, looked up): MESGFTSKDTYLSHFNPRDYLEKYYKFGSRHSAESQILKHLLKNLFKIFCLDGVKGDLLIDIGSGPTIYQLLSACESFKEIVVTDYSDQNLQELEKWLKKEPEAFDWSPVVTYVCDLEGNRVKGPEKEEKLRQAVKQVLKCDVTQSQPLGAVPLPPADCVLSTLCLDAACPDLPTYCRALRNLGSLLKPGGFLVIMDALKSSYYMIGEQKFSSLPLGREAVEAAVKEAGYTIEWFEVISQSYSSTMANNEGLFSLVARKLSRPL

[24] = target: Phenylethanolamine N-methyltransferase (Homo sapiens) (UniProt P11086); experiment: as above; conditions: MTase-Glo luminescence, SAH detection, recombinant enzyme; measured here: PNMT max response; stronger effect = lower value
Phenylethanolamine N-methyltransferase (Homo sapiens), sequence (P11086 whole entry, looked up): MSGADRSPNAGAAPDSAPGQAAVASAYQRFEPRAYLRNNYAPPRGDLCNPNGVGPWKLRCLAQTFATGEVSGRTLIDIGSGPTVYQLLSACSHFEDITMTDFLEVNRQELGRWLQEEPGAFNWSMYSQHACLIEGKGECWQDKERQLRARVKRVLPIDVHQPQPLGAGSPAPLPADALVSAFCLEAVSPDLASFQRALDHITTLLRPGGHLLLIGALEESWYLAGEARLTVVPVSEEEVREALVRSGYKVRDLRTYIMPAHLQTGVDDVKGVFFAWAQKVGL

[25] = target: Metallo-beta-lactamase type 2 (Klebsiella pneumoniae) (UniProt C7C422); experiment: qHTS to identify inhibitors of the New Delhi Metallo-beta-lactamase (NDM): assay validation screen against the NCATS LOPAC Collection (AID 1794843);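 note: nitrocefin turnover by NDM-1 measured as 485 nm absorbance at plateau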
Summary of the method: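 Enzyme 2 nM final, 50 mM HEPES pH 7.0, 1 uM ZnSO4, 0.01% Tween20; cpds in DMSO, preincub w/ enzyme; + nitrocefin (50 uM stock); A485 at plateau; no-enzyme column as blank.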

[26] = target: Glutathione peroxidase 1 (Homo sapiens) (UniProt P07203); experiment: Primary qHTS Assay for Inhibitors of Recombinant Selenoprotein Glutathione Peroxidase 1 (GPX1) (AID 1845191); note: nearly all actives have a fitted effect of over 65% in size
Glutathione peroxidase 1 (Homo sapiens), sequence (P07203 whole entry, looked up): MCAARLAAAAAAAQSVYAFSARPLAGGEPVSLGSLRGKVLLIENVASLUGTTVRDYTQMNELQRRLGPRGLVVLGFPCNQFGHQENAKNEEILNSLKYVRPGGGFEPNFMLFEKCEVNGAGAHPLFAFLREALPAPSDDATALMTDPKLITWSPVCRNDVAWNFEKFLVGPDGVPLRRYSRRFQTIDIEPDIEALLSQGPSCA
Summary of the method: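 Recombinant GPX1 (10 nM final) was preincubated with compound for 30 min at room temperature, then reacted with 1 mM GSH, 0.5 mM CHP, 0.5 mM NADPH and 100 nM glutathione reductase; NADPH fluorescence (340/450 nm) was read at 0 and 15 min.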

CN1C2CCCC1CC(NC(=O)c1nn(C)c3ccccc13)C2 (configuration not stated)
active: Potency [14] 56.2 µM
inactive: outcome [1] | Potency [2] | outcome [3] | outcome [4] | Potency [5] | outcome [6] | outcome [7] | outcome [8] | Potency [9] | Potency [10] | outcome [11] | outcome [12] | Potency [13] | Potency [15] | outcome [16] | outcome [17] | Potency [18] | outcome [19] | Potency [20] | Potency (Papain (Carica papaya)) | Potency [25] | Potency [26]
0.961%: activity [23]
1.32%: activity [21]
4.07%: activity [24]
5.2%: activity change, negative = inhibition [22]
